aSyn UTR act – Activators via SNCA 5'UTR binding, MLPCN. alpha-synuclein 5'UTR reporter, activators screen. activity score, % (tested at 7.5 µM), hits read low. hit rate 7.1% among 300,000. AID 1814, 2009; in the data active = activity score below about -60%
Active calls of the source: *. Not all results are given here.

SMILES	aSyn UTR act
Oc1ccc(-c2nnc(-c3ccccc3)c(-c3ccccc3)n2)cc1	-201*
O=C(Nc1cc2c(cc1Br)OCCO2)c1ccco1	-101*
Cc1cc(=O)[nH]c(N/N=C/c2ccc(Br)s2)n1	-119*
CCOC(=O)c1c(C)[nH]c(C(=O)OCC(=O)NCCc2ccc(OCC)c(OCC)c2)c1C	60
COc1ccc(-c2cn3cc(Br)cnc3n2)cc1	-123*
CCOC(=O)C1(Cc2cccc(Cl)c2)CCCN(C(=O)CN2C(=O)CSC2=O)C1 (configuration not stated)	-75*
Cc1ccc(N(CC(=O)Nc2ccc3c(c2)OCCO3)S(C)(=O)=O)cc1	-99*
CC(=O)c1ccc(NC(=S)NCCc2cccc(Cl)c2)cc1	-179*
COc1ccccc1NC(=O)/C=C\c1ccco1	-84*
O=C(CCC1CCCC1)Nc1ccc(Br)cn1	-197*
Cn1c(=NC(=O)c2cccc([N+](=O)[O-])c2)sc2ccccc21	-139*
COc1cccc(NC(=S)N/N=C2/CCCCc3ccccc32)c1	-178*
O=C1C=C(c2cccs2)C[C@H](c2ccccc2)[C@H]1n1nnc([N+](=O)[O-])n1	71
CCC(=O)N1N=C(c2c(-c3ccccc3)c3cc(Cl)ccc3[nH]c2=O)CC1c1ccco1 (configuration not stated)	42
CCCOc1ccc(-c2csc(N)n2)cc1[N+](=O)[O-]	-81*
N=C1/C(=C/c2ccc(OCc3ccccc3)cc2)C(=O)N=C2SC(CC(=O)N3CCOCC3)=NN12	-95*
COc1ccc(NC(=O)c2ccc(-c3ccccc3Cl)o2)cc1	-156*
CC(=O)OC(CC(=O)O)C[N+](C)(C)C (configuration not stated)	68
CC(C)CCOc1ccc(C(=O)NCCC(=O)N2CCOCC2)cc1	-82*
O=C(Nc1ccc(Cl)c(Cl)c1)OCc1cccnc1	-73*
Cc1ccc(Cn2c(SCc3cccnc3)nc3c2c(=O)n(C)c(=O)n3C)cc1	54
O=C(NC(=S)Nc1ccc2nc[nH]c2c1)c1ccccc1	-116*
Cc1ccc(NC(=O)c2ccc(Cl)nc2)cc1	-116*
CCOc1ccc(OCc2ccc(C(=O)O)o2)cc1	-87*
CC(C)c1nnc(NC(=O)c2nc(S(=O)(=O)Cc3ccccc3)ncc2Cl)s1	-81*
SMILES	aSyn UTR act
O=C(Nc1ccc(N2CCCC2)cc1)c1cc(Cl)ccc1Cl	-241*
CC1c2cc3c(cc2CCN1C(=O)c1cccc(F)c1)OCCCO3 (configuration not stated)	-69*
CCc1ccc(C(=O)Nc2cc(C)ccc2F)s1	-143*
Cc1cc(OCc2cc(C(=O)N(C)CCc3cnn(C)c3)no2)cc(C)c1Cl	-145*
CCOC(=O)c1c(-c2ccccc2)cn2c(C)cc(C)nc12	-150*
O=C(OCC(=O)N1CCOCC1)c1cccc(F)c1	-87*
COc1cc(C(=O)N/N=C/c2ccc3c(c2)c2ccccc2n3C)ccc1O	-117*
O=C(c1ccccc1)c1ccc2nc(-c3ccc(NC(=O)c4ccccc4Br)cc3)[nH]c2c1	75
Cc1cnc(C(=O)Nc2ccc(F)cc2)cn1	-101*
O=C(NCC(c1cccs1)N1CCOCC1)c1ccc(Br)o1 (configuration not stated)	-71*
Nc1c(-c2ccc(Cl)cc2)cnn1-c1ccccc1	-180*
Cc1ccc2c(CC(=O)N3CCc4ccccc43)coc2c1	-161*
CC(=Nc1ccc(C)c(C)c1)C1=C(O)CSC1=O	-122*
COc1ccc(-c2c(C)nc3c(-c4ccc(F)cc4)cnn3c2N)cc1	-143*
Cc1ccc(O)c(NC(=O)c2noc3c2CCc2ccccc2-3)c1	-122*
Cc1ccc2nc(NC(=O)c3ccc(Cl)s3)sc2c1	-133*
CCOc1ccc2cc(C(=O)NCc3ccccc3)c(=N)oc2c1	-102*
CC(C)Oc1ccc(C(=O)Nc2cccc3cccnc23)cc1	-136*
CN(C(=O)COC(=O)c1cc(-c2ccc(Cl)s2)nc2ccccc12)C1CCS(=O)(=O)C1 (configuration not stated)	-82*
COC(=O)c1c(NC(=O)c2ccc(OC(C)C)cc2)sc2c1CC(C)(C)NC2(C)C	103
c1ccc(COc2ccc3nocc3c2)cc1	-104*
O=C(Nc1ccc(Nc2ccccc2)cc1)c1ccco1	-150*
CCOC(=O)N1CCN(/C=C(\C#N)c2nc3ccccc3s2)CC1	-94*
CCOC(=O)c1c(C)oc2c1C(=O)c1ccccc1C2=O	-134*
COc1ccc(OCc2cc(C(=O)N3CCC(c4ccccc4)CC3)no2)c(Cl)c1	-63*
SMILES	aSyn UTR act
CC(C)(C)C(=O)NC(=S)Nc1cccc(C(=O)O)c1	-161*
CCOc1ccc(N(CC(=O)Nc2ccc(OC)cc2)S(C)(=O)=O)cc1	-69*
O=[N+]([O-])c1cccc(/C=N/Nc2nccnc2Cl)c1	-147*
O=c1oc2ccc3ccccc3c2cc1-c1nc2ccccc2o1	-87*
CCOC(=O)C1(Cc2cccc(OC)c2)CCCN(C(=O)CCN2CCCO2)C1 (configuration not stated)	-112*
Cn1ccnc1SCC(=O)Nc1nc2ccccc2s1	-125*
CC(C)(C)c1ccc(NC(=O)c2ccc(=O)[nH]n2)cc1	-102*
Clc1cccc(/C=N/Nc2nc(Cl)nc3ccccc23)c1	-172*
COc1cccc(-c2cc(C(=O)N3CCCc4ccccc43)no2)c1	-126*
COc1ccc(-c2noc(Cc3cccs3)n2)cc1	-188*
COc1ccc(-c2nc3c4ccccc4ccn3c2CN2CCOCC2)cc1OC	-95*
CCOc1ccccc1NC(=O)Cn1nnc(C(=O)NCc2ccco2)c1N	85
CCOC(=O)c1cc(C(=O)Nc2cccc(C)c2)nn1C	-121*
Cc1ccsc1/C=N/NC(=S)NCCc1ccccc1	-108*
Cc1ccc2oc(-c3cccc(NC(=S)NC(=O)c4cccs4)c3)nc2c1	-153*
CN(C)S(=O)(=O)c1ccc(-c2cn3ccccc3n2)cc1	-194*
Cc1cccc(C(=O)O/N=C(\N)c2cccc([N+](=O)[O-])c2)c1	-157*
COC(=O)CSc1nc2ccc(C)cc2cc1C#N	-72*
c1ccc(CSc2nc3ccccc3[nH]2)cc1	-116*
CC1CCCN(c2nc3ccsc3c(=O)s2)C1 (configuration not stated)	-148*
CN=Cc1cc(-c2ccccc2)sc1O	-100*
CSc1ccc(/C=N/Nc2ccc(Cl)c(C(=O)O)c2)cc1	-134*
CC1CCc2c(sc(/N=C/c3cccnc3)c2C(N)=O)C1 (configuration not stated)	-103*
CC(=O)c1cccc(NC(=O)COC(=O)c2ccccc2C)c1	-101*
O=[N+]([O-])c1ccc(/C=N/Nc2ccc3ccccc3c2)o1	-104*
SMILES	aSyn UTR act
CCOc1cccc(OCCOc2ccccc2[N+](=O)[O-])c1	-110*
Oc1ccc(/C=N/n2cc(-c3ccccc3)[nH]c2=S)cc1	-92*
Nc1cc2c(cc1O)CCCC2	-91*
COc1cccc(/C=N/Nc2ccc(Cl)nn2)c1OC	-155*
COc1ccc(NC(=O)c2cc3ccccc3[nH]2)cc1	-228*
COc1ccc(C(=O)NC(=S)NCC2CCCO2)cc1 (configuration not stated)	-71*
COc1ccc(OC)c(Nc2cc(-c3ccccc3)nc(N)n2)c1	68
COc1cccc(-c2nc3ccc(C(=O)NC(C)Cc4cccnc4)cc3o2)c1 (configuration not stated)	-130*
CCCn1cnc2cc(NCc3ccccn3)ccc21	-71*
CC(C)C(=O)NC(c1ccc(Cl)cc1Cl)c1ccc2cccnc2c1O (configuration not stated)	92
Clc1ncnc2c1oc1ccccc12	-62*
Cc1cccc(Oc2coc3cc(OC(=O)c4cncc(Br)c4)ccc3c2=O)c1	-73*
